In PMC7862700, “An all-to-all approach to the identification of sequence-specific readers for epigenetic DNA modifications on cytosine”:

Legend:
Assay in all cases: DAPPL (digital affinity profiling via proximity ligation, sequencing); 10 mM Tris-HCl pH 7.5, 50 mM NaCl, 1 mM DTT, 4% glycerol, room temperature, 30 min; GST-TFs on glutathione beads, 16-mer random dsDNA library, 0.1% formaldehyde crosslink after washing; high values mean tight binding
FEV = target: T1, FEV (Homo sapiens, UniProt Q99581 1-238); conditions: protein: recombinant; tags: N-terminal GST; dsDNA, one strand shown
T1 sequence: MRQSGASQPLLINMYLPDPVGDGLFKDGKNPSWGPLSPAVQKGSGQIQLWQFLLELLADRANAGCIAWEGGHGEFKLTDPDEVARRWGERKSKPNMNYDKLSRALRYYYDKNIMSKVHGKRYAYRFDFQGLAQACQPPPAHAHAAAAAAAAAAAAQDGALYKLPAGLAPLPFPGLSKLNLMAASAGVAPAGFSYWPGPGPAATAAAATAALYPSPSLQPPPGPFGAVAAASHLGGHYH
Summary of the method: (§1)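 Yeast served to express human transcription factors as GST fusions, which were then captured on glutathione beads and labelled with DNA barcodes. Pooled with a tag-only sample, they were incubated with 200 nmole of a 16-mer random double-stranded DNA library for 30 min at room temperature in Tris/NaCl/DTT/glycerol buffer, washed, crosslinked with 0.1% formaldehyde, ligated by proximity, amplified by PCR and sequenced. Dividing each hexamer's read frequency for a factor by its frequency for the tag-only sample gives the binding signal.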

ETV5 = ETV5 (Homo sapiens, UniProt P41161 1-510); conditions: protein: recombinant; tags: N-terminal GST; dsDNA, one strand shown
ETV5, sequence (P41161 whole entry): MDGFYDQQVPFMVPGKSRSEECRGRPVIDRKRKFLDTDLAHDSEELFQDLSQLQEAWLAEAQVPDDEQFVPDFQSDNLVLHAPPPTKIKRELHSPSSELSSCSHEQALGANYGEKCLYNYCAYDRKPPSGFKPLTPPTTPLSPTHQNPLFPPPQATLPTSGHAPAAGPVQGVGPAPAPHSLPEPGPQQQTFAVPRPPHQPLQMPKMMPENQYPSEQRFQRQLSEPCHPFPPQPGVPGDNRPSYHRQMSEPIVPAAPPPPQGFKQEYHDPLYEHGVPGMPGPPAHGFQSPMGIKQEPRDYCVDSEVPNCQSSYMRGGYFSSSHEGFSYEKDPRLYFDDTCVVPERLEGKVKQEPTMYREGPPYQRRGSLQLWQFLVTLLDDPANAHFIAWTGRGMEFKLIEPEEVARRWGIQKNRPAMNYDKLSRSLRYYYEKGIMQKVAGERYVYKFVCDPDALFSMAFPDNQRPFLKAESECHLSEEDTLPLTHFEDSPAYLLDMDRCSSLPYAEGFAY
Summary of the method: as §1

HSF1 = HSF1 (Homo sapiens, UniProt Q00613 1-529); conditions: protein: recombinant; tags: N-terminal GST; chain copies: 3; dsDNA, one strand shown
HSF1, sequence (Q00613 whole entry): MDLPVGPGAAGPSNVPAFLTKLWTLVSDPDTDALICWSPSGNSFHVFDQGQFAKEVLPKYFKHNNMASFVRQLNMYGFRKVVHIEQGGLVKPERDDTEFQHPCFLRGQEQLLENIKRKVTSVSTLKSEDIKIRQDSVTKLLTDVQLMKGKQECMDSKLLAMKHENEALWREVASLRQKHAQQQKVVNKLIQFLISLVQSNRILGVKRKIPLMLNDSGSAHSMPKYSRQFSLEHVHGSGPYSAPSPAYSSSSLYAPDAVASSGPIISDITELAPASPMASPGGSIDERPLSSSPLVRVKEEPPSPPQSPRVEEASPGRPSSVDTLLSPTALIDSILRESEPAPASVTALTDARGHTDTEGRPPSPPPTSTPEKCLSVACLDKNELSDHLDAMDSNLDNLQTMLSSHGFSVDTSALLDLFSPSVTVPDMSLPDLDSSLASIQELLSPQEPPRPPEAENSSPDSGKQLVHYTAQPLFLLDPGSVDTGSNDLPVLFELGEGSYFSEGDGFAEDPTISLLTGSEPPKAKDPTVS
Summary of the method: as §1

SPIC = target: T2, SPIC (Homo sapiens, UniProt Q8N5J4 1-248); conditions: protein: recombinant; tags: N-terminal GST; dsDNA, one strand shown
T2 sequence: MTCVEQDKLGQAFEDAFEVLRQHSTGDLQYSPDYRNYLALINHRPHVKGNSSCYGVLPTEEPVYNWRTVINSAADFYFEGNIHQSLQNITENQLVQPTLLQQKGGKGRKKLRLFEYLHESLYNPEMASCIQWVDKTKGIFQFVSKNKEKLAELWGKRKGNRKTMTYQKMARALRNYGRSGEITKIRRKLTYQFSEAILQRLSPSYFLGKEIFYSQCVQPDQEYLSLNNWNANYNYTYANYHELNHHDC
Summary of the method: as §1

ELF4 = ELF4 (Homo sapiens, UniProt Q99607 1-663); conditions: protein: recombinant; tags: N-terminal GST; dsDNA, one strand shown
ELF4, sequence (Q99607 whole entry): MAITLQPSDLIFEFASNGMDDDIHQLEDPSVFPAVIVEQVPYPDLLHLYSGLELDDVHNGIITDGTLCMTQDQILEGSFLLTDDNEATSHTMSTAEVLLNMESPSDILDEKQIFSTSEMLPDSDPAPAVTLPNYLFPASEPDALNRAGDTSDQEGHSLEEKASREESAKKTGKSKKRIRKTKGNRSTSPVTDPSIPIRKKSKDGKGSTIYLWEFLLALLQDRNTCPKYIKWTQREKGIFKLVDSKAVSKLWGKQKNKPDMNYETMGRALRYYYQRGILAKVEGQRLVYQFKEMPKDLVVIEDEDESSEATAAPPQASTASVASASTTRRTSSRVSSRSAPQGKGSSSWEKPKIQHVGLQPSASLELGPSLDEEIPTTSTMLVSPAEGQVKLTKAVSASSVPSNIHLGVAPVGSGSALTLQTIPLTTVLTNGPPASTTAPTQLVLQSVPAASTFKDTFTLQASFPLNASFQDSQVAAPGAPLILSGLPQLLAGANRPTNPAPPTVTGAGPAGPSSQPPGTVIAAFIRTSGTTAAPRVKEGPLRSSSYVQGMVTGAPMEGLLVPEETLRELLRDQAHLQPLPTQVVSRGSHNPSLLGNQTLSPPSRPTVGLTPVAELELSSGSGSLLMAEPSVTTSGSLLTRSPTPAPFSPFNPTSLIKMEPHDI
Summary of the method: as §1

ELK4 = target: T3, ELK4 (Homo sapiens, UniProt P28324-2 1-405); conditions: protein: recombinant; tags: N-terminal GST; dsDNA, one strand shown
T3 sequence: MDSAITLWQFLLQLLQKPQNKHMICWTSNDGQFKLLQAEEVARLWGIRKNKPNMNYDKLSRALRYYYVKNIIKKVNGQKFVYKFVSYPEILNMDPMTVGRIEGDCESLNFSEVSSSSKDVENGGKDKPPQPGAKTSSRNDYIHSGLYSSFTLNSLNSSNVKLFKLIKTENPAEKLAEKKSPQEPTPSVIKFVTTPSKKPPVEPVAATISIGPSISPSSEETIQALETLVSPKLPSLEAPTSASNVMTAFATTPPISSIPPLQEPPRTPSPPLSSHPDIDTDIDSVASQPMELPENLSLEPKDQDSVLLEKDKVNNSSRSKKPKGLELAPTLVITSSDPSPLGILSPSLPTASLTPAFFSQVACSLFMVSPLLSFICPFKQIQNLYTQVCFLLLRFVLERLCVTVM
Summary of the method: as §1

ETV2 = target: T4, ETV2 (Homo sapiens, UniProt O00321 1-342); conditions: protein: recombinant; tags: N-terminal GST; dsDNA, one strand shown
T4 sequence: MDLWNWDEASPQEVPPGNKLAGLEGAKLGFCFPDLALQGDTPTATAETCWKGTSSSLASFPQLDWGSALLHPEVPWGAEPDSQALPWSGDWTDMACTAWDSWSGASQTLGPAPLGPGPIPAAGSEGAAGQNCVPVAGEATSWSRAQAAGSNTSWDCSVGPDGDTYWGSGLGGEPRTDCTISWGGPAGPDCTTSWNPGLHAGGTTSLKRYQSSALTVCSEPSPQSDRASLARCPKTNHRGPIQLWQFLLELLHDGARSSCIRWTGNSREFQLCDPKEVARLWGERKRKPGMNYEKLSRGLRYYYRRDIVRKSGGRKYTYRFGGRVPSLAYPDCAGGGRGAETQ
Summary of the method: as §1

ELF3 = target: T5, ELF3 (Homo sapiens, UniProt P78545 1-371); conditions: protein: recombinant; tags: N-terminal GST; dsDNA, one strand shown
T5 sequence: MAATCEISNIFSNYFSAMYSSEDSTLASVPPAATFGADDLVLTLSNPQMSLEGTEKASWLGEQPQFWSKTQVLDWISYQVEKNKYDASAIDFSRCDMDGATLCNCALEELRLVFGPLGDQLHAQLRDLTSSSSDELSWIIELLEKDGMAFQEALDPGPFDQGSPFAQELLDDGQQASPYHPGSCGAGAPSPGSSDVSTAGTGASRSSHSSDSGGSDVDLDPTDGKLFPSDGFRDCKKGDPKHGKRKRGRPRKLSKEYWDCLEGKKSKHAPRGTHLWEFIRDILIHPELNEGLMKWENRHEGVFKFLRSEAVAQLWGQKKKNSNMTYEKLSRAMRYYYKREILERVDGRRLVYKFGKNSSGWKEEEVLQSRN
Summary of the method: as §1

CRX = CRX (Homo sapiens, UniProt O43186 1-299); conditions: protein: recombinant; tags: N-terminal GST; dsDNA, one strand shown
CRX, sequence (O43186 whole entry): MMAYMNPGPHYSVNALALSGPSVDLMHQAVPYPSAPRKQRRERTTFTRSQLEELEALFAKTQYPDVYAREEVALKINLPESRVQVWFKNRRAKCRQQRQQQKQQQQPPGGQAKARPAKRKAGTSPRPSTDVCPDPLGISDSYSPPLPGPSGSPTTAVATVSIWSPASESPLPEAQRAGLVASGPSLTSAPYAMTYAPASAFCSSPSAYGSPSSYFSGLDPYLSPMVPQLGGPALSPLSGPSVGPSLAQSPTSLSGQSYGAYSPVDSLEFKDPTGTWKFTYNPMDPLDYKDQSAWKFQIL
Summary of the method: as §1

ETV1 = ETV1 (Homo sapiens, UniProt P50549 1-477); conditions: protein: recombinant; tags: N-terminal GST; dsDNA, one strand shown
ETV1, sequence (P50549 whole entry): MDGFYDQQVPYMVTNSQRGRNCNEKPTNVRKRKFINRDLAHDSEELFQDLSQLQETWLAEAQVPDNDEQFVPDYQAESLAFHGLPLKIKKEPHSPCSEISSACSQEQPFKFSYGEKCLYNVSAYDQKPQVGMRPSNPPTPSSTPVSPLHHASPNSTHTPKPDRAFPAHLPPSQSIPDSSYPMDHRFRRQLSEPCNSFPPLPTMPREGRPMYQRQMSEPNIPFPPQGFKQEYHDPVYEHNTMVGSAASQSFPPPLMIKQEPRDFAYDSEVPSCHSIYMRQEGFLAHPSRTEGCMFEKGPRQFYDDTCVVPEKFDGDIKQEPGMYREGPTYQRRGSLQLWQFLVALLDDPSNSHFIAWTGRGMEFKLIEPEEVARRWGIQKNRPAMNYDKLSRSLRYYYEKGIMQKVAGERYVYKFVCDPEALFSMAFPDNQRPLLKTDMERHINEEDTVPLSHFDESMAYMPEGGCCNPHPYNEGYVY
Summary of the method: as §1

ERF = target: T6, ERF (Homo sapiens, UniProt P50548 1-548); conditions: protein: recombinant; tags: N-terminal GST; dsDNA, one strand shown
T6 sequence: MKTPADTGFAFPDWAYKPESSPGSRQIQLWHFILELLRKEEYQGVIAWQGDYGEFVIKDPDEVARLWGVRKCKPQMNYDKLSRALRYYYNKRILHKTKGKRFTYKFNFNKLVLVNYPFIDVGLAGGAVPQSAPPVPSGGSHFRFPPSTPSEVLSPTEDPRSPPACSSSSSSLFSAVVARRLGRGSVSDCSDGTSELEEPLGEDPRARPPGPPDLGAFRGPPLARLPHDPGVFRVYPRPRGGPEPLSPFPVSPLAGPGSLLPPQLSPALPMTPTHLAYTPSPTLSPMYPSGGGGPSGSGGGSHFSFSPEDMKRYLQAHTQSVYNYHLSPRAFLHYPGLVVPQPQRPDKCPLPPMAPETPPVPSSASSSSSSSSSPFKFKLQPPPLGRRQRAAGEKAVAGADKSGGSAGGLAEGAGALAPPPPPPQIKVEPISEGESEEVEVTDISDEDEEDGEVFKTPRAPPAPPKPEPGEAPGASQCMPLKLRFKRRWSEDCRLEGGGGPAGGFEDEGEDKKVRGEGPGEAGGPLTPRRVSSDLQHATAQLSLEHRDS
Summary of the method: as §1

ETV3L = target: T7, ETV3L (Homo sapiens, UniProt Q6ZN32 1-361); conditions: protein: recombinant; tags: N-terminal GST; dsDNA, one strand shown
T7 sequence: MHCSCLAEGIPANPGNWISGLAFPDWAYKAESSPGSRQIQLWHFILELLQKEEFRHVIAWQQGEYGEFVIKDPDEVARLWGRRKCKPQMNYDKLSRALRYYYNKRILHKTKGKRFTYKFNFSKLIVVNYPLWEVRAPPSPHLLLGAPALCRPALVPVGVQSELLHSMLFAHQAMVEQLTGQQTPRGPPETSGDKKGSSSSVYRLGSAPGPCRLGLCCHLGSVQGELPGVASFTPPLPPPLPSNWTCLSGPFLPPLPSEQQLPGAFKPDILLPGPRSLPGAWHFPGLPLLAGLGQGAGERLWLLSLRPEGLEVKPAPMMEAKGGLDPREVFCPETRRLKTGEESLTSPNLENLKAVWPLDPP
Summary of the method: as §1

ETS2 = target: T8, ETS2 (Homo sapiens, UniProt P15036 1-469); conditions: protein: recombinant; tags: N-terminal GST; dsDNA, one strand shown
T8 sequence: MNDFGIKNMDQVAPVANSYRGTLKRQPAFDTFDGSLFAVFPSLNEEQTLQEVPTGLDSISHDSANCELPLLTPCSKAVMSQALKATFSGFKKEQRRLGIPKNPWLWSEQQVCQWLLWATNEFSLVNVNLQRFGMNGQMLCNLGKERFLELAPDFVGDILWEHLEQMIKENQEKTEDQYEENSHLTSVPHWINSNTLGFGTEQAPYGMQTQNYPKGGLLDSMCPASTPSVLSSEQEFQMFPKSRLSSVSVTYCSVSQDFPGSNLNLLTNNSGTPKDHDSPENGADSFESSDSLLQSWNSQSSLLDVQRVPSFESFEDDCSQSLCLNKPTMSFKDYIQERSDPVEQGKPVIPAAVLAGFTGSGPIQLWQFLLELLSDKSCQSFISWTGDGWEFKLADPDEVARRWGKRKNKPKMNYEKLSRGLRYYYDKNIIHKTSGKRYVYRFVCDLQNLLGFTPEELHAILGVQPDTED
Summary of the method: as §1

SPDEF = target: T9, SPDEF (Homo sapiens, UniProt O95238 1-335); conditions: protein: recombinant; tags: N-terminal GST; dsDNA, one strand shown
T9 sequence: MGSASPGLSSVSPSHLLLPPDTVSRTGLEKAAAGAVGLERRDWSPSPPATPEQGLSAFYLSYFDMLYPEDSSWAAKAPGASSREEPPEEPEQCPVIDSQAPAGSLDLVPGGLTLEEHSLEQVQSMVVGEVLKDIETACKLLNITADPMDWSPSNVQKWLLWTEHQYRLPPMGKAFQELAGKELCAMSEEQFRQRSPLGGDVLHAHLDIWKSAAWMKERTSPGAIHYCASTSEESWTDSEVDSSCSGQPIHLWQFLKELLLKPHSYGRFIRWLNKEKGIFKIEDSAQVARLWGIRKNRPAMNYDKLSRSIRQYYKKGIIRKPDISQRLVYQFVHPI
Summary of the method: as §1

ETV7 = target: T10, ETV7 (Homo sapiens, UniProt Q9Y603 1-341); conditions: protein: recombinant; tags: N-terminal GST; dsDNA, one strand shown
T10 sequence: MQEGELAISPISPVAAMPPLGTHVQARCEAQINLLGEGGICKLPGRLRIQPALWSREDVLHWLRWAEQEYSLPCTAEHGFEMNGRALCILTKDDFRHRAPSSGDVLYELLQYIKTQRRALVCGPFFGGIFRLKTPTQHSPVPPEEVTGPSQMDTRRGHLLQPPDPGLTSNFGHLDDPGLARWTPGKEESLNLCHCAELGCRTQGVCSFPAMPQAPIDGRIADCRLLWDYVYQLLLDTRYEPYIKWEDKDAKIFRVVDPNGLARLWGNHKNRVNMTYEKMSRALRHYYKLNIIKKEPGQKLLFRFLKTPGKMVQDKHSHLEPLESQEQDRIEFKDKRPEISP
Summary of the method: as §1

ELF5 = target: T11, ELF5 (Homo sapiens, UniProt Q9UKW6-2 1-255); conditions: protein: recombinant; tags: N-terminal GST; dsDNA, one strand shown
T11 sequence: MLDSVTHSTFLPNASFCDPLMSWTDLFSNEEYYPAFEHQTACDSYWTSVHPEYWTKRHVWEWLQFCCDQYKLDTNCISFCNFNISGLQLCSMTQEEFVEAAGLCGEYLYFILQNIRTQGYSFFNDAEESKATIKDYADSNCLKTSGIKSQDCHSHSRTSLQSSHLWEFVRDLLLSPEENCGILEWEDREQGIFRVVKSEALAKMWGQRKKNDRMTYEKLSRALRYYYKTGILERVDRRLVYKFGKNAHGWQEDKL
Summary of the method: as §1

ETV3 = target: T12, ETV3 (Homo sapiens, UniProt P41162-2 1-143); conditions: protein: recombinant; tags: N-terminal GST; dsDNA, one strand shown
T12 sequence: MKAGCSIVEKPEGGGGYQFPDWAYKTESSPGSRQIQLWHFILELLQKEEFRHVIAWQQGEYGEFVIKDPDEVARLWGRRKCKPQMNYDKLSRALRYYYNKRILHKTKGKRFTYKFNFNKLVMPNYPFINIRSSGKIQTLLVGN
Summary of the method: as §1

ETV6 = ETV6 (Homo sapiens, UniProt P41212 1-452); conditions: protein: recombinant; tags: N-terminal GST; dsDNA, one strand shown
ETV6, sequence (P41212 whole entry): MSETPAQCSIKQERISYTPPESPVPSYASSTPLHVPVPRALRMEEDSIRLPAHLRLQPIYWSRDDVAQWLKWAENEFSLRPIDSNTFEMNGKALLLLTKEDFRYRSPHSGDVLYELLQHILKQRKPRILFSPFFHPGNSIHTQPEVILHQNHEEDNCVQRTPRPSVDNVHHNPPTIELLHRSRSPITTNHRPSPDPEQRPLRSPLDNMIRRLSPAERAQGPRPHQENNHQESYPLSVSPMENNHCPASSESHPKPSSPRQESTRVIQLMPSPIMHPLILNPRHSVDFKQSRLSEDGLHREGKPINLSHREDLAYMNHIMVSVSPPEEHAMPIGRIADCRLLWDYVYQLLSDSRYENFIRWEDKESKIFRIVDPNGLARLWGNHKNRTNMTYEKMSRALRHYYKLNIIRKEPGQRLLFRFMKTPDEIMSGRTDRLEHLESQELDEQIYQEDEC
Summary of the method: as §1

Q: For TCCCGC, which binding signal (FEV) is on record?
A: 1.46 fold enrichment (6-mer frequency, TF over GST control)

Q: And the binding signal (ETV5)?
A: 1.41 fold enrichment (6-mer frequency, TF over GST control)

Q: And the binding signal (HSF1)?
A: 1.57 fold enrichment (6-mer frequency, TF over GST control)

Q: And the binding signal (SPIC)?
A: 1.46 fold enrichment (6-mer frequency, TF over GST control)

Q: And the binding signal (ELF4)?
A: 1.55 fold enrichment (6-mer frequency, TF over GST control)

Q: And the binding signal (ELK4)?
A: 1.26 fold enrichment (6-mer frequency, TF over GST control)

Q: And the binding signal (ETV2)?
A: 1.31 fold enrichment (6-mer frequency, TF over GST control)

Q: What about the binding signal (ELF3) of the same sequence?
A: 1.36 fold enrichment (6-mer frequency, TF over GST control)

Q: And the binding signal (CRX)?
A: 1.42 fold enrichment (6-mer frequency, TF over GST control)

Q: And the binding signal (ETV1)?
A: 1.5 fold enrichment (6-mer frequency, TF over GST control)

Q: What about the binding signal (ERF) of the same sequence?
A: 1.47 fold enrichment (6-mer frequency, TF over GST control)

Q: What about the binding signal (ETV3L) of the same sequence?
A: 1.44 fold enrichment (6-mer frequency, TF over GST control)

Q: And the binding signal (ETS2)?
A: 1.34 fold enrichment (6-mer frequency, TF over GST control)

Q: And the binding signal (SPDEF)?
A: 1.5 fold enrichment (6-mer frequency, TF over GST control)

Q: What about the binding signal (ETV7) of the same sequence?
A: 1.65 fold enrichment (6-mer frequency, TF over GST control)

Q: And the binding signal (ELF5)?
A: 1.59 fold enrichment (6-mer frequency, TF over GST control)

Q: And the binding signal (ETV3)?
A: 1.37 fold enrichment (6-mer frequency, TF over GST control)

Q: What about the binding signal (ETV6) of the same sequence?
A: 1.5 fold enrichment (6-mer frequency, TF over GST control)
